PubChem BioAssay AID1508611 (The Scripps Research Institute Molecular Screening Center, 2020)
Among all 6,700 compounds or so, about 20 (0.3%) were called active.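 How the source made its calls: active means mean percent activation in the counterscreen above 29.09%; inactive means the rest.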 The list comes from a sample in which actives are over-represented; it also holds similar structures and randomly drawn compounds.

Each compound was assayed against Glucose-dependent insulinotropic receptor (Homo sapiens) (UniProt Q8TDV5) (assay: GPR119 activators in beta-arrestin cells, counter-screen for GPR151 activator project, cell-based, PathHunter beta-arrestin, luminescence, triplicate (AID 1508611;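 further: counterscreen on off-target GPR119 to flag nonselective hits from the GPR151 activator screen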)). Details: 90 min, at 11.2 µM, hits give high values, 0 = compound-well median, 100 = enzyme-acceptor control.
Glucose-dependent insulinotropic receptor (Homo sapiens), sequence (Q8TDV5 whole entry, looked up): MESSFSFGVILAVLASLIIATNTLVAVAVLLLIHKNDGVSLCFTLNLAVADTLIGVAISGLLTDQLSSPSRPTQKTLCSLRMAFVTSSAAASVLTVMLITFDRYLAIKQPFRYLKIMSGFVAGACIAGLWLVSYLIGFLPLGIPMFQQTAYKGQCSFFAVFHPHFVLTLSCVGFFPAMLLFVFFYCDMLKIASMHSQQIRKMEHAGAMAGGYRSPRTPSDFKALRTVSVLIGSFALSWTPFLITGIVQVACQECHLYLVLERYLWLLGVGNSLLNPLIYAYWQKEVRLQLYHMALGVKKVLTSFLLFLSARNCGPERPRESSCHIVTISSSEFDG

Row | Structure (SMILES) | activation
1 | C=CCSC1=C(C#N)C(c2ccc(Cl)cc2Cl)CC(=O)N1 (stereo unspecified) | -2.2% (inactive)
2 | CC(C)c1ccc(Nc2nccn3c(-c4cccc(CO)c4)cnc23)cc1 | 15.7% (inactive)
3 | O=C(Cn1c(=O)n(Cc2cccs2)c(=O)c2cccnc21)Nc1ccc(F)cc1 | -1.72% (inactive)
4 | Cc1ccc[n+](-c2ncnc(N)c2[N+](=O)[O-])c1 | -3.57% (inactive)
5 | O=C(O)/C=C/c1ccccc1Cl | -5.81% (inactive)
6 | COc1cc(C(C)=Nc2c(C)n(C)n(-c3ccccc3)c2=O)cc(O)c1OC | 3.69% (inactive)
7 | COc1ccc(N2C(=O)C(Cl)=C(Nc3ccc(C)cc3)C2=O)cc1 | 9.02% (inactive)
8 | O=C(c1ccccc1)N1CCCCC(Sc2ncnc3sc4c(c23)CCCC4)C1=O (stereo unspecified) | 0.65% (inactive)
9 | CCOC(=O)c1sc(NC(=O)CSc2ncccn2)c(C#N)c1C | 2.97% (inactive)
10 | COc1ccc(OC)c(/C=N/n2nnnc2N)c1 | -3.22% (inactive)
11 | O=C(C(Cc1ccccc1)N1C(=O)C2C3c4ccccc4C(c4ccccc43)C2C1=O)N1CCOCC1 (stereo unspecified) | 7.72% (inactive)
12 | O=C(Cn1c(=S)nc2ccccn21)N1CCc2ccccc2C1 | 4.38% (inactive)
13 | COc1ccc([N+](=O)[O-])cc1NC(=O)C1CC(Cl)=CCC1C(=O)O (stereo unspecified) | -0.8% (inactive)
14 | Cc1cccc(-n2nc3c(c2NC(=O)CCC2CCCCC2)CS(=O)(=O)C3)c1C | 7.21% (inactive)
15 | Cn1c(=O)c2c(nc(SCC(=O)O)n2Cc2ccc(F)cc2)n(C)c1=O | -2.28% (inactive)
16 | CC1(C(=O)Nc2cccc(C(F)(F)F)c2)CC2c3ccccc3C1c1ccccc12 (stereo unspecified) | 0.35% (inactive)
17 | O=c1[nH]c(=S)[nH]c(O)c1C=Nc1ccc(F)c(Cl)c1 | 5.32% (inactive)
18 | COc1ccc(OC)c(NC(=O)CN(c2cccc(C)c2C)S(C)(=O)=O)c1 | -9.68% (inactive)
19 | CCOC(=O)c1cccc(NC(=O)CCCOc2ccc(OC)cc2)c1 | -2.39% (inactive)

Row | Structure (SMILES) | activation
20 | CCOc1cc(C2C3=C(CCCC3=O)NC3=C2C(=O)CCC3)cc(Br)c1OCC | 8.25% (inactive)
21 | CCCCOC(=O)C1=C(C)NC2=C(C(=O)CCC2)C1c1cccc([N+](=O)[O-])c1 (stereo unspecified) | -13.7% (inactive)
22 | NC(=O)C1CCN(C(=O)c2ccc(-c3ccccc3)cc2)CC1 | -13.1% (inactive)
23 | COc1cc2nc(-c3cccc(C(C)=O)c3)nc(Nc3ccc(N4CCOCC4)cc3)c2cc1OC | 1.25% (inactive)
24 | Cc1[nH][nH]c(=O)c1C(c1ccc(-c2ccc(F)cc2[N+](=O)[O-])o1)c1c(C)[nH][nH]c1=O | 9% (inactive)
25 | CCc1ccc(S(=O)(=O)NCCOc2cc(N3CCOCC3)ncn2)cc1 | 0.5% (inactive)
26 | COc1cc(Nc2ccnc(Nc3ccc(N4CCOCC4)cc3)n2)cc(OC)c1OC | 31.6% (active)
27 | CN(C)c1cccc(Nc2cc(C(=O)Nc3ccc(N4CCOCC4)cc3)ccn2)c1 | -10.4% (inactive)
28 | CCSc1nc2sccn2c(=O)c1C(=O)NC(Cc1ccccn1)C(F)(F)F (stereo unspecified) | -3.52% (inactive)
29 | COc1cc(OC)cc(C(=O)Nc2ccc3c4c(cccc24)CC3)c1 | 9.11% (inactive)
30 | O=C(CN1C(=O)CCC1=O)Nc1ccc(S(=O)(=O)N2CCOCC2)cc1 | 9.75% (inactive)
31 | O=C(CC1C(=O)NCCN1C(=O)c1ccc([N+](=O)[O-])cc1)Nc1cccc(Cl)c1 (stereo unspecified) | 8.78% (inactive)
32 | CCOC(=O)C1=CN(C)C=C(C(=O)OCC)C1c1ccc(OC)cc1 | 7.33% (inactive)
33 | OCCC1CN(Cc2ccc3cc(F)ccc3n2)CCN1C1CCCC1 (stereo unspecified) | 11.7% (inactive)
34 | COc1ccc(C=C(C#N)C#N)c(CSc2ccccn2)c1 | 14.8% (inactive)
35 | O=C(/C=C/Nc1ccccc1NS(=O)(=O)c1ccc([N+](=O)[O-])cc1)c1ccco1 | -7.75% (inactive)
36 | CC(C(=O)NCCN1CCOCC1)n1c2ccccc2c2cn[nH]c(=O)c21 (stereo unspecified) | 5.53% (inactive)
37 | CC(=O)Nc1ccc(NC(=O)c2ccc3nc(Br)sc3c2)cc1 | -3.64% (inactive)
38 | O=CN1CCN(CCC(=O)Nc2ccccc2)CC1 | -6.54% (inactive)

Row | Structure (SMILES) | activation
39 | c1cncc(Nc2nc(NC3CC3)c3ncn(C4CCCCC4)c3n2)c1 | -7.65% (inactive)
40 | CCN(CC)c1nc(Nc2ccccc2)nc(Nc2ccccc2)n1 | 5.68% (inactive)
41 | CCC1C(=O)NCCN1Cc1ccc2c(c1)CN(Cc1c[nH]c3ccccc13)CCO2 (stereo unspecified) | -4.8% (inactive)
42 | CCCn1ncc(CN2CCCC(N3CCC(CO)CC3)C2)c1C (stereo unspecified) | 1.74% (inactive)
43 | Cc1ccc(NC(=O)CSc2nnc(-c3ccc(N)cc3)n2C)cc1Cl | 5.44% (inactive)
44 | CC(C)CNc1nc2c(c(=O)[nH]c(=O)n2C)n1CC(C)O (stereo unspecified) | 5.13% (inactive)
45 | Cc1nnc(SCC(=O)NCc2ccccc2)s1 | -8.49% (inactive)
46 | CCOC(=O)c1cccc(NC(=O)/C=C/c2ccccc2)c1 | 2.43% (inactive)
47 | c1ccc(-c2ccc(OCCCNCCN3CCOCC3)cc2)cc1 | -6.67% (inactive)
48 | CCCOC(=O)C1=C(C)NC(=O)NC1c1ccc(Br)cc1 (stereo unspecified) | -8.21% (inactive)
49 | Cc1cccc(NC(=O)CSc2nc3[nH]ncc3c(=O)[nH]2)c1 | 0.57% (inactive)
50 | COc1ccc(-c2cc(N)n(S(=O)(=O)c3ccccc3)n2)c(OC)c1 | -9.92% (inactive)
51 | O=C(Nc1ccc(NC(=O)c2cccc3c(Br)cccc23)cc1)c1ccco1 | 16.8% (inactive)
52 | COc1ccccc1C1CCCN1C(=O)C1CCN(c2nc(C)c3ccccc3n2)CC1 (stereo unspecified) | 0.39% (inactive)
53 | CC(=O)c1c(C)[nH]c(C(=O)N2CCN(c3ccc(Cl)cc3)CC2)c1C | 2.38% (inactive)
54 | CN(Cc1nc(-c2ccc3c(c2)OCO3)no1)C1CCCc2ccccc21 (stereo unspecified) | 0.92% (inactive)
55 | O=C(CN1C(=O)c2ccccc2C1=O)NC(c1ccccc1)c1ccc(Br)cc1 (stereo unspecified) | -12.4% (inactive)
56 | Cc1cc(CN(C)Cc2ccc(OCC(O)CN(C)Cc3ccccc3)cc2)n[nH]1 (stereo unspecified) | -0.59% (inactive)
